About 1,600 (39%) of roughly 4,100 compounds were called active. Inconclusive results (about 25%) are left out. This is one part of the list. Values without a mark were called inactive. Calls come from the whole dose curve; as a rule, active = well fitted inhibition curve with a large enough effect; inconclusive = small, poorly fitted or top-dose-only effect; inactive = no such curve, though single readings can be large or run the other way.
Assay: qHTS Validation assay for Inhibitors of Plasmodium falciparum Dd2 growth in vitro; note: nearly all actives have a fitted effect of over 70% in size
Conditions: P. falciparum Dd2 in RBCs, SYBR Green growth, 72 h; series mostly up to 28.7 µM; activity change, negative = inhibition: at the top concentration
Text: Malaria, a parasitic disease spread to humans through the bite of a Plasmodium infected Anopheles mosquito, continues to be a global health burden affecting millions of people, with an estimated 228 million cases and 405,000 deaths in 2018. Concerns about safety and limitations of current antimalarial treatments strongly emphasize the need to develop new therapeutic options. The scarce number of chemotypes and validated drug targets with efficacy against the liver stage, have hindered development of new antimalarials. To address this, a chemoprophylactic drug discovery effort was conducted through a combined phenotypic high-throughput asexual blood stage and liver stage screen, providing a robust foundation to identify liver-stage active lead chemotypes. Compounds were initially screened against Plasmodium falciparum Dd2 strain parasites using a in vitro SYBRGreen-1 based 72 hr proliferation assay to identify novel chemotypes to advance to liver stage assays. NIH/NCATS Early Translation Branch Assay Submitter (PI): Anton Simeonov Ph.D.
[…] Assay Protocol: PROTOCOL TABLE (as described by Inglese et al., 2007) SEQUENCE No. (e.g., 1, 2, 3, etc.); PARAMETER (e.g., Cells, Incubation, Reagent, etc.); VALUE; DESCRIPTION SEQUENCE, Parameter, Description 1; Reagent; 3 uL complete malaria growth medium, 1536 TC treated Black clear bottom plate 2; Controls; 23 nL positive control artesunate (300 nM final) to column 1; Neutral control DMSO to columns 2-4 3; Compound; 23 nL of compounds in dose response concentration (29 uM to 0.5 nM final) 4; Reagent; 5 uL malaria infected red blood cells (2.5% hematocrit final, 0.3% parasitemia 5; Time; 72 hours at 37C (5% O2, 5% CO2, 90% N2; 95% Rh) 6; Reagent; 2 uL lysis buffer/SYBRGreen-1, 25 sec shake immediately following dispense 7; Time; ~16 hours at 37C (5% O2, 5% CO2, 90% N2; 95% Rh) 8; Detector; EnVision (PerkinElmer) bottom read at 485/14nm excitation and 535/25 nm emission NOTES (numbers refer to sequence above): 1; Complete Malaria Growth Media: 1X RPMI-1640 w/L-glutamine, 5.5g/L Albumax II, 367 uM Hypoxanthine, 25 mM HEPES, 0.25% Sodium Bicarbonate, 35 uM Gentamicin sulfate 2; Controls were added using the Kalypsis Pintool (Wako USA) equipped with 1536 pinhead 3; Compounds were added in a 7-point, titration with a high final concentration of 29 uM by Pintool from seven inter-plate titrations of library plates and two DMSO control plates at the beginning and end (see Yasgar et al., 2008). 4; Red blood cells infected with Plasmodium falciparum Dd2 parasites were used. 6; Lysis buffer: 20 mM Tris-HCl, 10 mM EDTA, 0.16% Saponin, 1.6% Triton-X, 10X SYBR Green. REFERENCE: Inglese J, Shamu CE, Guy RK. 2007. Reporting data from high-throughput screening of small-molecule libraries. Nat Chem Biol. doi:10.1038/nchembio0807-438 Yasgar A, Shinn P, Jadhav A, Auld D, Michael S, Zheng W, Austin CP, Inglese J, Simeonov A. 2008. Compound Management for Quantitative High-Throughput Screening. J Lab Autom 13:79-89. doi:10.1016/j.jala.2007.12.004
With O=C(Cc1c[nH]c2ncc(-c3ccc(Cl)cc3)cc12)NCc1cccnc1 the Potency was 1.72 µM (active). In the case of N[C@@H]1CN(c2ncccn2)C[C@H]1CO, the “activity change, negative = inhibition” value is reported as 0%. With Cc1ccc(Cl)cc1N1CCN(C(=O)c2ccc3c(c2)N(Cc2ccccc2F)C(=O)c2ccccc2S3(=O)=O)CC1 the Potency was 5.31 µM (active). With O=C(c1ccc([N+](=O)[O-])o1)N1CCN(c2nc3c(F)cc(F)cc3s2)CC1 the Potency was 5.96 µM (active). In the case of O=C(Nc1ccc(Nc2ccncc2)cc1)c1ccc(Nc2ccnc3ccc([N+](=O)[O-])cc23)cc1[N+](=O)[O-], the Potency is reported as 1.33 µM (active). For N#C/C(=C\c1ccc(Sc2ccc(Cl)cc2)o1)c1nc2ccccc2[nH]1, the Potency was 2.99 µM (active). In the case of COCCNC(=O)[C@H]1C[C@H](Oc2ccccc2)CN1C(=O)c1ccccc1OC, the “activity change, negative = inhibition” value is reported as 14.8%. In the case of O=C(c1ccc(C(F)(F)F)cc1)N1CCC2(CC1)C(=NC1CCCCC1)NC(=O)N2c1cc(F)cc(F)c1, the “activity change, negative = inhibition” value is reported as -25.9%. For O=C(c1ccc(OC2CCN(Cc3c[nH]c4ccccc34)CC2)cc1)N1CCCCC1, the Potency was 15 µM (active). In the case of O=C1CCN(C2CCCC2)CCCC(c2nc(-c3cccnc3)no2)CCN1 (stereo not given), the “activity change, negative = inhibition” value is reported as -12.4%. For COc1ccc(-c2ccc3ncc(Nc4cccc(C(F)(F)F)c4)n3n2)cn1, the Potency was 12.2 µM (active). For CCCCCCNC(=O)Cc1csc2nc(C)c(-c3cc(C)n(-c4cccc(C)c4)n3)c(=O)n12, the Potency was 15 µM (active). For NC(=O)c1cccc(-c2ncc3c(n2)OCCN(Cc2ccc(F)cc2F)C3=O)c1, the “activity change, negative = inhibition” value was -26% [at 43.1 µM]. In the case of O=C(CSc1nnc(Cc2cccs2)n1-c1ccc(Cl)cc1)NCc1ccc2c(c1)OCO2, the “activity change, negative = inhibition” value is reported as 12.4%. For O=C(c1[nH]nc2c1COc1ccccc1-2)N1CCC(Cc2nncn2CC2CC2)CC1, the “activity change, negative = inhibition” value was -3.31%. For CCOC(=O)C(C)/C(C)=N/NC(N)=S (stereo not given), the Potency was 2.66 µM (active). With CCOC(=O)C1(Cc2ccccc2C(F)(F)F)CCNCC1 the “activity change, negative = inhibition” value was -24%. For Cc1c(O)c(CN2CCCC2)cc2c1oc(=O)c1ccccc12, the Potency was 2.66 µM (active). In the case of CC(C)C[C@@]12C(=O)N(c3cccc(Br)c3)C(=O)N1[C@H](c1ccc(F)cc1)[C@@H]1C(=O)N(C3CCCCC3)C(=O)[C@@H]12, the Potency is reported as 7.5 µM (active). In the case of COc1ccc(CCN(C)C(=O)CC(c2cccc(F)c2)c2cn(C)c3ccccc23)cc1OC (stereo not given), the Potency is reported as 8.41 µM (active). With CCOc1ccc(OCC)c(NC(=O)c2nnn(CC(=O)Nc3cc(Cl)ccc3OC)c2N)c1 the “activity change, negative = inhibition” value was 35%. With Cc1cc(C(=O)CN2C(=O)NC(c3ccccc3)(c3ccccc3)C2=O)c(C)n1Cc1ccco1 the Potency was 8.41 µM (active). For Oc1ccc(Cl)cc1CNCc1ccc(C(F)(F)F)cc1, the Potency was 4.22 µM (active). With O=C(Nc1cccnc1)c1ccc(Cl)c(S(=O)(=O)N2CCc3ccccc32)c1 the “activity change, negative = inhibition” value was -21.8%. In the case of O=C(Nc1nc2ccccc2n1Cc1ccccc1)c1ccc(COc2ccccc2[N+](=O)[O-])o1, the Potency is reported as 16.8 µM (active). For COC(=O)[C@H](Cc1ccc(OC)cc1)NC(=O)[C@H]1CN(C(=O)c2ccc(N(C)C)cc2)CCN1C(=O)c1cccs1, the Potency was 0.188 µM (active). In the case of c1ccc(CCc2nc3nccc(-c4ccc5c(c4)OCCCO5)n3n2)cc1, the “activity change, negative = inhibition” value is reported as -24.7%. With O=C(c1ccccc1OCC1CCCN(Cc2ccncc2F)C1)N1CCCCC1 (stereo not given) the Potency was 10.6 µM (active). With CCN1C(=O)c2cccc3c(S(=O)(=O)Nc4ccccc4)ccc1c23 the “activity change, negative = inhibition” value was 37.8%. For Cc1ccc(C)c(-c2cc3c(=O)n(CCNC(=O)c4ccncc4)ccn3n2)c1, the “activity change, negative = inhibition” value was 0.395%. With CCC(C(=O)NCCn1ccn2nc(-c3ccc(OC)cc3)cc2c1=O)c1ccccc1 (stereo not given) the Potency was 15 µM (active). With O=C(Nc1sc2c(c1C(=O)NCc1ccco1)CCCC2)c1cc(=O)c2ccccc2o1 the Potency was 10.6 µM (active). With COc1ccc(Cl)cc1C(=O)NCc1nnc2c(-c3nc(C(C)C)no3)cccn12 the “activity change, negative = inhibition” value was 7.64%. With CCCn1c(=N)c(C(=O)NCc2ccc3c(c2)OCO3)cc2c(=O)n3cccc(C)c3nc21 the Potency was 10.6 µM (active). For CN(C)Cc1cc(C[C@@H]2C[C@H](NCc3ccccc3O)C2(C)C)no1, the Potency was 17.2 µM (active). For O=C(Nc1ccc2c(N3CCCC3)ncnc2c1)c1cccc(F)c1, the Potency was 4.73 µM (active). With Cc1ccc(-n2nc3c(c2NC(=O)C(C)C)CS(=O)(=O)C3)c(C)c1 the “activity change, negative = inhibition” value was 26.2%. In the case of CCc1noc(-c2ccn3c(CNC(=O)COc4cccc(C)c4)nnc3c2)n1, the “activity change, negative = inhibition” value is reported as 27.4%. With CCc1cccc(NC(=O)N2CCc3nc4cc(-c5ccc(OC)cc5)[nH]n4c(=O)c3C2)c1 the “activity change, negative = inhibition” value was -5.7%. With CC1CCN(S(=O)(=O)c2ccc(NC(=O)c3ccco3)cc2)CC1 the “activity change, negative = inhibition” value was 4.42%. In the case of O=C(CC1CCN(C(=O)c2cccs2)C1)NCc1ccccc1 (stereo not given), the “activity change, negative = inhibition” value is reported as 9.3%. In the case of COc1cccc(NC(=O)CN(C)C(=O)c2oc3c(ccc4ccccc43)c2C)c1, the Potency is reported as 0.75 µM (active). With Cn1nnnc1SCCCNCc1cccc(OCc2ccccc2)c1 the Potency was 9.44 µM (active). With COc1ccc(C(=O)N2CCc3ccc(C(=O)NCc4ccccn4)cc32)cc1 the “activity change, negative = inhibition” value was -8.95%. For CC(C)c1ccccc1OCC(O)CN(CC(O)COc1cccc2ccccc12)C(C)C (stereo not given), the Potency was 2.37 µM (active).
% is set by controls: 0 for no effect and ±100 for the full control effect; potency is the fitted concentration of half-maximal effect.
